The results in this text go back to PubChem BioAssay.

Structures are written as SMILES. Activity calls are given as the source filed them.

A short description of this test: optical density shifts of acrAB sulA E. coli – strain DRC41, OD650, 48 h, E. coli filamentation inducer project, primary screen (AID 1152).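 Note: E. coli MC1000 strain DRC41 lacking acrAB efflux pump and sulA.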 Conditions: higher = more signal, called active from +8 up or from −8 down.
In the case of `CC1CC/C=C\[C@H]2OC34C=CCN(C(C)C)C(=O)[C@H]3N(CCO)C(=O)[C@@H]4C2C(=O)O1` (stereo partly specified), the z-score was 0.904 (inactive).

Regarding `C=C(/C(=C/C[C@H](OC(=O)c1ccncc1)c1ccc(CO)o1)c1cnc2ccccc2c1)C(C)C`, the z-score was -0.833 (inactive).

With `Cc1ccc(F)cc1S(=O)(=O)N[C@@H]1CCN(Cc2ccc(Br)cc2)C1`, the z-score was -1.98 (inactive).

Regarding `CN1C2C=C(CCCO)C(C3C(=O)N(C(N)=O)C(=O)C32)C1C1CC1` (stereo unspecified), the z-score is -0.625 (inactive).

With `Cc1ccc(S[C@]2(C(=O)O)CC(=O)N(C3CCCCC3)[C@@H]2c2ccc(CO)cc2I)cc1`, the z-score is 0.263 (inactive).

As to `COCCOC(=O)N1C(=O)[C@@]2(c3cc(C#CC4(O)CCCCCC4)ccc31)[C@H](C(=O)N1CCc3cc(OC)c(OC)cc3C1)[C@H]1C(=O)O[C@H](c3ccccc3)[C@H](c3ccccc3)N1[C@@H]2c1ccc(OCCO)cc1`, the z-score was -0.073 (inactive).

As for `COC(=O)[C@@]1(Cc2ccc(OC)cc2)[C@H]2c3cc(C(=O)N4CCCC4)n(CCc4c[nH]c5ccc(O)cc45)c3C[C@H]2CN1C(=O)c1ccccc1`, the z-score is -0.0255 (inactive).

Turning to `CN(C)C(=O)[C@]1(CCC(=O)OC(C)(C)C)N=C(c2ccc(OCCCO)cc2)O[C@@H]1c1ccccc1CN=[N+]=[N-]`, the z-score was 0.636 (inactive).

For the molecule `CCOC(=O)C1=CC[C@@H](c2ccccc2)N(S(=O)(=O)c2ccc(C)cc2)[C@H]1c1ccccc1`, the z-score is -1.11 (inactive).

In the case of `NC(=O)[C@H]1[C@@H]2C(=O)O[C@@H](c3ccccc3)[C@@H](c3ccccc3)N2[C@@H](c2ccc(OCCO)cc2)[C@]12C(=O)Nc1ccc(C#CCCO)cc12`, the z-score was -0.628 (inactive).

For the molecule `CCCCCCCCCC(O)C1C=CC2C(=O)N(c3ccccc3)C(=O)C2N1Nc1cc(OC)c(OC)c(OC)c1` (stereo unspecified), the z-score is -3.95 (inactive).

As for `COc1cc(OC)c(C(O)C2C=CC3C(=O)N(Cc4ccccc4)C(=O)C3N2n2cnnc2)cc1Br` (stereo unspecified), the z-score is -1.21 (inactive).

Take `O=C1O[C@@H](c2ccccc2)[C@@H](c2ccccc2)N2[C@@H](c3ccc(OCCO)cc3)[C@]3(C(=O)Nc4ccc(C#CC5=CCCCC5)cc43)[C@@H](C(=O)NC[C@H](O)c3ccccc3)[C@H]12`: the z-score is -0.836 (inactive).

`CC(C)[Si](C#CCCCC#N)(O[C@H](c1ccccc1)c1cn(Cc2ccccc2)nn1)C(C)C`: the z-score is 1.99 (inactive).

Take `CC1=C2[C@@H](CCc3ccccc3)OB(O)C[C@@H]2[C@@H]2C(=O)N(C)C(=O)[C@@H]2C1`: the z-score was -0.155 (inactive).

Consider `COc1ccc([Si](C)(C)[C@H]2[C@H](CC(=O)N(CCO)Cc3ccccc3)O[C@@]3(C(=O)N(C)c4c(Br)cc(C)cc43)[C@@H]2C)cc1`, for which the z-score is -0.0939 (inactive).

As for `C=CC[C@@]1(C(=O)NCCCOC)N=C(c2ccc(OCCCO)cc2)O[C@@H]1c1ccccc1N=[N+]=[N-]`, the z-score is 1.37 (inactive).

On to `COC(=O)C(CC#Cc1ccc2c(c1)[C@]1(C(=O)N2)[C@H](c2ccc(O)cc2)N2[C@H](c3ccccc3)[C@H](c3ccccc3)OC(=O)[C@H]2[C@@H]1C(=O)NC[C@H](O)c1ccccc1)C(=O)OC`, for which the z-score is -0.994 (inactive).

Take `COc1ccc([Si](C)(C)[C@H]2[C@H](CC(=O)N3Cc4ccccc4C[C@H]3CO)O[C@@]3(C(=O)N(Cc4ccc(N5CCOC5=O)cc4)c4ccccc43)[C@@H]2C)cc1`: the z-score is -0.742 (inactive).

Consider `COC(=O)c1c(CC[C@@H](CO)NC(=O)N[C@@H](C)Cn2cc(-c3ccccn3)nn2)oc(C(C)=O)c1C(=O)OC`, for which the z-score was -0.476 (inactive).

Consider `COCC(=C=CC[C@H](O)c1ccc(OCCO)cc1)CCO`, for which the z-score is 0.367 (inactive).

In the case of `N[C@@H](Cc1ccccc1)C(=O)NCc1cn(Cc2ccccc2)nn1`, the z-score was 0.676 (inactive).

As for `CCOC(=O)C[C@H]1[C@H](OC(=O)Cc2ccc3c(c2)OCO3)[C@@H](NC(=O)c2ccc3ccccc3n2)c2cc(OCCCO)ccc2N1C(=O)c1ccccc1`, the z-score is 1.43 (inactive).

In the case of `CC(CO)N1C(=O)[C@]2(C)C3C(=O)OCCC/C=C\[C@H]3OC23C=CCN(c2ccc(Cl)cc2)C(=O)[C@@H]13` (stereo partly specified), the z-score is 0.79 (inactive).

For `CC(=O)NCCCC[C@@H]1NC(=O)[C@@H]2C[C@H](C(=O)NCCCCCN)[C@H](c3ccc(O)cc3)N2C1=O`, the z-score is 2.04 (inactive).

As for `COC(=O)[C@@]1(Cc2ccccc2)[C@H]2c3cc(C(=O)N(C)C)n(Cc4ccc(C)o4)c3C[C@H]2CN1C(=O)c1ccccc1`, the z-score is -1.91 (inactive).

For `CCCC[C@@H](O)C1=C(COc2ccccc2)C[C@H]2C(=O)N(Cc3ccccc3)C(=O)[C@H]2[C@H]1CO`, the z-score is 0.232 (inactive).

For the molecule `COC(=O)C1(CC(C)C)C=C2C(=C(c3ccccc3)C(=O)C2C)CN1` (stereo unspecified), the z-score is -1.03 (inactive).

As to `COc1ccc(CCNC(=O)[C@@]2(c3ccc([N+](=O)[O-])cc3)CC(=O)N(C3CCCCC3)[C@@H]2c2ccc(CO)cc2)cc1`, the z-score was 1.31 (inactive).

For `COCCCNC(=O)[C@@]1(Sc2ccc(C)cc2)CC(=O)N(C2Cc3ccccc3C2)[C@@H]1c1ccc(CO)cc1`, the z-score was 0.625 (inactive).

Regarding `CS(=O)(=O)CCOC(=O)C1=CC(c2ccc(CO)cc2)=CC(C2CC2)N(Cc2sc3ccccc3c2Cl)C=C1C(=O)OCCS(C)(=O)=O` (stereo unspecified), the z-score was -3.12 (inactive).

`C=CCOC(=O)[C@@H]1[C@H]2C(=O)O[C@H](c3ccccc3)[C@H](c3ccccc3)N2[C@H](c2ccc(OCCOC(=O)[C@@H]3C[C@@H]4C(=O)N[C@@H](CCCC[N+](C)(C)C)C(=O)N4[C@@H]3c3ccc(O)cc3)cc2)[C@@]12C(=O)Nc1ccc(I)cc12`: the z-score is 0.0995 (inactive).

Regarding `OCCCC1=CC(c2ccc(CN3CCCC3)cc2)N(Cc2cc3c(cc2Br)OCO3)CC1` (stereo unspecified), the z-score was 0.0676 (inactive).

Regarding `CC(c1ccccc1)C(O)C1C=CC2C(=O)N(C)C(=O)C2N1Nc1ccccc1` (stereo unspecified), the z-score was -1.14 (inactive).

`CC(C)N1C(=O)C[C@@](C(=O)O)(c2ccc([N+](=O)[O-])cc2)[C@H]1c1ccc(CO)cc1`: the z-score is 1.47 (inactive).

In the case of `CCCC#C[Si](O[C@H](CC)c1cn([C@H](C)c2ccccc2)nn1)(C(C)C)C(C)C`, the z-score is 2.53 (inactive).
